Each structure is given as a SMILES string. Where “and” joins values, the source holds several entries; their conditions need not be identical. Equal values may be shown once. Results filed as inconclusive are left out. Where a structure was tested more than once in an assay, its records may differ in their call. Calls of active or inactive are those of the source. The calls were made as follows: active = hit-call score of the fitted dose curve at least 0.9, where 1 is the maximum; inconclusive = response in the unintended direction; inactive = score below 0.9.

The test system of this experiment is turtle Thyroid Hormone Receptor, alpha (TRa), gene 101949057. The experiment is described as follows: ATG_trTRa_XSP2: Attagene TRANS-FACTORIAL Multi-Species (XSP1) HepG2 Assay for turtle Thyroid Hormone Receptor, alpha (TRa) (AID 2283834).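 Also: hits raise reporter mRNA over the DMSO baseline so AC50 marks activators.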 The procedure:
ATG_XSP2_multi-species_TRANS is a cell-based, multiplexed assay created by modifying the existing Attagene TRANS-FACTORIAL system to include a panel of nuclear receptors from some or all the following species: human (Homo sapiens), mouse (Mus musculus), frog (Xenopus laevis), zebrafish (Danio rerio), chicken (Gallus gallus), and turtle (Chrysemys picta). The ECOTOX-FACTORIAL format uses HepG2, a human liver cell line, with measurements taken at 24 hours after chemical dosing in a 24-well plate. Xsp2 included 3 nM 6-alpha-fluorotestosterone and 1.5 nM norgestrel to stimulate the androgen receptor.ATG_trTRa_XSP2 is one of 29 assay components measured or calculated from the ATG_XSP2_multi-species_TRANS assay. It is designed to make measurements of mRNA induction, a form of inducible reporter, as detected with fluorescence intensity signals by Reverse transcription polymerase chain reaction (RT-PCR) and Capillary electrophoresis technology.The assay endpoint ATG_trTRa_XSP2 was analyzed in the positive analysis fitting direction relative to DMSO as the negative control and baseline of activity. Using a type of inducible reporter, measures of mRNA for gain-of-signal activity can be used to understand the reporter gene at the transcription factor-level as they relate to the gene TR. Furthermore, this assay endpoint can be referred to as a primary readout, because this assay has produced multiple assay endpoints where this one serves a reporter gene function. To generalize the intended target to other relatable targets, this assay endpoint is annotated to the nuclear receptor intended target family, where the subfamily is non-steroidal.
Human liver HepG2 cells are transiently transfected with multiple reporter transcription units (MRTUs) in 6-well plates using FuGene 6 reagent (Roche; 3 ml FuGene/1 mg DNA). The MRTU constructs are regulated by a cis-regulating element (promoter). […] A major difference between the CIS and TRANS system is that in CIS activities of endogenous TFs are measured, whereas the TRANS assay evaluates changes in activities of exogenous, chimeric NR-Gal4 proteins. […] At the end of 24 hour incubation, total RNA was isolated using TriZol reagent (Invitrogen). The isolated RNA is then reverse-transcribed using oligo(dT) primer and Mo-MLV reverse transcriptase (Invitrogen) with DNAse I (Ambion) treatment for 30 min. The one-tenth of the produced cDNA was amplified by PCR using Taq DNA polymerase (Invitrogen) and two reporter sequence-specific primers. The PCR products were fluorescently labeled by primer extension with 6-arboxyfluorescein (6-FAM) 5'-labeled reporter sequence-specific primer (2 min at 95 C, 20 s at 68 C and 10 min at 72 C) and these products were digested with 5U of HpaI (New England Biolabs) for 2h at 37 C. The fragments were purified using Qiaquick PCR columns (Qiagen), analyzed on an ABI 3130xL genetic analyzer (Applied Biosystems) with peak positions identified by using a set of X-rhodamine (ROX)-labeled MapMarker1000 molecular weight standards (BioVentures). The raw capillary electrophoresis data was processed using Attagraph software (Attagene).
Consider `CCC(=C(c1ccc(O)cc1)c1ccc(OCCN(C)C)cc1)c1ccccc1`, for which the result was inactive.

Consider `c1ccc2c(c1)ccc1ccccc12`, for which the outcome was inactive.

For `CCC(C)(C)C1CCC(O)CC1` (stereo not given), the compound was called inactive.

Take `O=C(O)Cc1cc(I)c(Oc2cc(I)c(O)c(I)c2)c(I)c1`: the AC50 (commonly the midpoint of the concentration-response curve, whichever way the signal moves) is 91.9 nM (active) and 48.7 nM (active).

For the compound `CCCOC(=O)c1ccc(O)cc1`, the compound was classed as inactive.

As to `CC[C@H](c1ccc(O)cc1)[C@@H](CC)c1ccc(O)cc1`, the compound was classed as inactive.

Take `Oc1cc2ccccc2c2ccccc12`: the call was inactive and the AC50 was 10.6 µM (active).

With `O=c1c(-c2ccc(O)cc2)coc2cc(O)ccc12`, the compound was classed as inactive.

Consider `C#C[C@]1(O)CC[C@H]2[C@@H]3CCC4=CC(=O)CC[C@@H]4[C@H]3CC[C@@]21C`, for which the compound was called inactive.

The values above are taken from PubChem BioAssay (EPA / NIEHS).
